In PubChem BioAssay:
Inconclusive results are not listed. For some of these results: Results with a measured potency or affinity are listed apart. Activity calls are given as the source filed them. Unless noted, the rule behind the calls is not given here.

Experiments:
[1] = antimalarial activity against Dd2 strain (AID 2302;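 active = growth inhibition above 50% at the single 2 µM test dose, taken to imply half-maximal potency below 2 µM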;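 note: 0% = DMSO untreated growth and 100% = chloroquine plus artemisinin killed control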); conditions: P. falciparum Dd2 in RBCs, LDH growth readout, 72 h; at 2 µM; stronger effect = higher value
[2] = HepG2 cytotoxicity, primary screen, cytotoxicity control for P. falciparum antimalarial project, cell-based, ATP luminescence (AID 2303;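 active = inhibition above 50%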;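 note: 0% = DMSO wells and 100% = digitonin-killed cells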); conditions: HepG2 viability, 24-48 h, at 10 µM, stronger effect = higher value
[3] = molecular target: L-lactate dehydrogenase (Plasmodium falciparum (isolate CDC / Honduras)) (UniProt Q27743); experiment: PfLDH activity inhibition – cell lysate, 3D7 strain, counter-screen for P. falciparum growth inhibition project (AID 2304);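 note: 0% = vehicle and 100% = reference inhibitor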; conditions: P. falciparum 3D7 crude extract, LDH APAD/NBT absorbance; at 2 µM; stronger effect = higher value
L-lactate dehydrogenase (Plasmodium falciparum (isolate CDC / Honduras)), sequence (Q27743 whole entry, looked up): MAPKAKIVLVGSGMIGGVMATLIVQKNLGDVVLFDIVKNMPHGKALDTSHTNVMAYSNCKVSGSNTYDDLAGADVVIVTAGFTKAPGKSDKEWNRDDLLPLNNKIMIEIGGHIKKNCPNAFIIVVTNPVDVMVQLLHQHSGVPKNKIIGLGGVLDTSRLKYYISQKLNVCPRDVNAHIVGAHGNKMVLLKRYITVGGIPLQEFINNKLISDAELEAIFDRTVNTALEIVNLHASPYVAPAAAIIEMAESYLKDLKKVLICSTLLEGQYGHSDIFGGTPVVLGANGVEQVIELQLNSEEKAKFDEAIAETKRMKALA

[4] = inhibition of 3D7 malaria parasite growth – strain 3D7 (AID 2306);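 note: 0% = DMSO wells and 100% = chloroquine plus artemisinin control wells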; conditions: P. falciparum 3D7 erythrocytic growth, LDH absorbance, 72 h; at 2 µM; stronger effect = higher value
[5] = molecular target: Plasmodium falciparum protein kinase 6 (PK6, PF3D7_1337100) (UniProt Q8IDW1); experiment: PfPK6 kinase inhibitors, biochemical, TCAMS library (AID 1159586); conditions: recombinant PfPK6, Kinase-Glo ATP depletion luminescence
Plasmodium falciparum protein kinase 6 (PK6, PF3D7_1337100), sequence (Q8IDW1 1-305): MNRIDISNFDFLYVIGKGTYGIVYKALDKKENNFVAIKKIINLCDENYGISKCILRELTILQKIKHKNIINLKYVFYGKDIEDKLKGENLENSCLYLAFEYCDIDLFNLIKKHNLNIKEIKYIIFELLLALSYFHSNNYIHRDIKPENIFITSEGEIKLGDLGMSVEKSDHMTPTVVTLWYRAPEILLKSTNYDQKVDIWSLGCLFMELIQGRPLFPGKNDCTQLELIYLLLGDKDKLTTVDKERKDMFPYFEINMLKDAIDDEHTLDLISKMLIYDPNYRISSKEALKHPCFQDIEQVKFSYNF

[6] = molecular target: Protein kinase 7 (PK7), Plasmodium falciparum 3D7 (PF3D7_0213400) (UniProt Q7YTF7); experiment: inhibition of Plasmodium PK7 catalytic activity – biochemical, TCAMS antimalarial set, Kinase-Glo luminescence (AID 1159587); conditions: recombinant PfPK7, Kinase-Glo ATP depletion luminescence
Protein kinase 7 (PK7), Plasmodium falciparum 3D7 (PF3D7_0213400), sequence (Q7YTF7 1-343): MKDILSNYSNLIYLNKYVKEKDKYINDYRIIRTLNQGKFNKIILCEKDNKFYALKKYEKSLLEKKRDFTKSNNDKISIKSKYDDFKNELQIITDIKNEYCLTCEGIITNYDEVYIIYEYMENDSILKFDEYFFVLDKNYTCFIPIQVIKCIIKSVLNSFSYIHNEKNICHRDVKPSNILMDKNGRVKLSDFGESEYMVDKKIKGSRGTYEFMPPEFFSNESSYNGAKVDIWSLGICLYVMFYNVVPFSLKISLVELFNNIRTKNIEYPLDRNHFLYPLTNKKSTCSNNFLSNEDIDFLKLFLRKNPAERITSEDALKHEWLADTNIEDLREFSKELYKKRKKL

[7] = molecular target: Calcium-dependent protein kinase 4 (Plasmodium falciparum (isolate 3D7)) (UniProt Q8IBS5); experiment: PfCDPK4 kinase inhibitors, biochemical, TCAMS library (AID 1159588; cut-off not given, nearly all actives have IC50 up to about 0.91 µM); conditions: recombinant PfCDPK4, Kinase-Glo ATP depletion luminescence
Calcium-dependent protein kinase 4 (Plasmodium falciparum (isolate 3D7)), sequence (Q8IBS5 whole entry, looked up): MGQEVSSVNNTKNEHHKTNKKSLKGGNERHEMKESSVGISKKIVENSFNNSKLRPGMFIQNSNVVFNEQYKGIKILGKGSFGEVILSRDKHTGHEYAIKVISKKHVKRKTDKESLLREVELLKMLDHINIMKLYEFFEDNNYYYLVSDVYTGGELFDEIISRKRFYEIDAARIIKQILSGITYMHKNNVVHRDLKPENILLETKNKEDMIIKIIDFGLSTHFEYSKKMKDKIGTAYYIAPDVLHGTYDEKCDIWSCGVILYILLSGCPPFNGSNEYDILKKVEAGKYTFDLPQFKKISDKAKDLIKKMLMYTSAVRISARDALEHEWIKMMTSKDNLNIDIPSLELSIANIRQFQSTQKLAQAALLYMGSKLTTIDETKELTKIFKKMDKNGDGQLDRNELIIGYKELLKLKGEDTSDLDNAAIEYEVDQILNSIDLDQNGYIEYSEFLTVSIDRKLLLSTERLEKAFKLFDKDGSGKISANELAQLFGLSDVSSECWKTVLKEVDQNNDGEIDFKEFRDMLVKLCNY

[8] = sensitizers of A549 cells to miR-34 induction, primary screen, imaging, A549 dox-inducible miR-34, nuclei and caspase counts (AID 1347080;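 active = compounds whose cell count with miR-34 switched on is under 0.7 times the count with it off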); conditions: A549 miR-34 inducible, Hoechst nuclei count, 48 h
[9] = phospholipid biosynthesis inhibitors in animal cells, primary screen, cell-based, LOPAC library, screen 4 (AID 1347384); conditions: phospholipid biosynthesis inhibition screen, at 10 µM
[10] = viability rescue of complex I mutant cybrids, primary screen, cell-based, galactose medium, ATP luminescence (AID 1645843;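 active = z-score of at least 1.8 in each of two replicates, scored against plate mean and spread of sample wells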;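 note: positive z means more ATP and so rescue of galactose-driven cybrid death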); conditions: complex I mutant cybrid cells, 72 h, stronger effect = higher value
[11] = growth inhibition of DIPG glioma cells, dose response, cell-based, SU-DIPG-XVII, MIPE5.0, CellTiter-Glo, qHTS (AID 1347060; cut-off not given, nearly all actives have AC50 up to about 26 µM;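 note: cells exposed to compound for 48 hours before viability readout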); conditions: SU-DIPG-XVII viability, CellTiter-Glo ATP luminescence
[12] = growth inhibition of DIPG glioma cells, dose response, cell-based, JHH-DIPG-1, MIPE4.0, CellTiter-Glo, qHTS (AID 1347062; cut-off not given, nearly all actives have AC50 up to about 27 µM;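 note: cells exposed to compound for two days before readout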); conditions: JHH-DIPG-1 viability, CellTiter-Glo ATP luminescence
[13] = growth inhibition of DIPG glioma cells, dose response, cell-based, SU-DIPG-IV, MIPE4.0, CellTiter-Glo, qHTS (AID 1347063; cut-off not given, nearly all actives have AC50 up to about 30 µM;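 note: compound exposure lasted 48 hours before the viability readout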); conditions: SU-DIPG-IV viability, CellTiter-Glo ATP luminescence
[14] = viability loss in pontine glioma line – cell-based, SU-DIPG-XXV, MIPE5.0, CellTiter-Glo, qHTS, dose response (AID 1347065; cut-off not given, nearly all actives have AC50 up to about 26 µM;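 note: cells exposed to compound for 48 hours before ATP readout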); conditions: CellTiter-Glo ATP luminescence
[15] = SU-DIPG-VI glioma cell viability, MIPE4.0 library, CellTiter-Glo luminescence, qHTS (AID 1347066; cut-off not given, nearly all actives have AC50 up to about 30 µM;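 note: cells exposed to compound for 48 hours before readout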); conditions: CellTiter-Glo ATP luminescence
[16] = JHH-DIPG-1 glioma cell viability, MIPE5.0 library, CellTiter-Glo luminescence, qHTS (AID 1347067; cut-off not given, nearly all actives have AC50 up to about 26 µM;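 note: cells exposed to compound for 48 hours before readout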); conditions: JHH-DIPG-1 glioma viability, CellTiter-Glo ATP luminescence
[17] = SU-DIPG-XXV glioma cell viability, MIPE5.0 library, qHTS (AID 1347068; cut-off not given, nearly all actives have IC50 up to about 30 µM;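 note: cells exposed to compound for 48 hours before viability readout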)
[18] = modifiers of HSF1 nuclear foci, imaging, Selleck Cancer Library (AID 1347162; in the data active = plate-normalised HSF1 focus index below about 0.46); conditions: human cells, at 10 µM; SSMD: measured here: HSF1 foci SSMD mean; cell count: measured here: cell number; plate-normalised HSF1 focus index: stronger effect = lower value
[19] = stronger effect = lower value, cell number ratio, induced over uninduced
[20] = measured here: relative caspase fold change +Dox/-Dox
[21] = measured here: total cells with miR-34 induction, stronger effect = lower value
[22] = measured here: total cells without miR-34 induction

For `O=C(Nc1c(F)cccc1F)c1cccc(-c2nn3ccccc3c2-c2ccnc(Nc3cccc(-c4cnco4)c3)n2)c1`, the growth inhibition [1] was 94% (active), the inhibition [2] was 96% (active) and the inhibition [3] was -6% (inactive). For the same compound, the growth inhibition [4] was 95% (active), the outcome [5] was “inactive” and the outcome [6] was “inactive”.
In the case of `NC[C@H](CC1CCCCC1)NC(=O)c1ccc(-c2ccnc3[nH]ccc23)s1`, the growth inhibition [1] is reported as 4% (inactive), the inhibition [2] is reported as 39% (inactive) and the inhibition [3] is reported as 5% (inactive). The growth inhibition [4] was 98% (active), the outcome [5] was “inactive” and the outcome [6] was “inactive”.
For `O=C(NCC(c1ccc(C(F)(F)F)cc1)N1CCCC1)c1cc(-c2ccncc2)c(-c2cccc(O)c2)o1` (centres undefined), the growth inhibition [1] was 53% (active), the inhibition [2] was 9% (inactive) and the inhibition [3] was 0% (inactive). For the same compound, the growth inhibition [4] was 95% (active), the outcome [5] was “inactive” and the outcome [6] was “inactive”.
For `CCn1c(-c2nonc2N)nc2c(-c3ccccc3)ncc(OCCCNCCCN3CCOCC3)c21`, the growth inhibition [1] was 91% (active), the inhibition [2] was 28% (inactive) and the inhibition [3] was -7% (inactive). For the same compound, the growth inhibition [4] was 100% (active), the outcome [5] was “inactive” and the outcome [6] was “inactive”.
In the case of `NCC(NC(=O)c1ccc(-c2c[nH]c3ncccc23)s1)c1ccccc1` (centres undefined), the growth inhibition [1] is reported as 87% (active), the inhibition [2] is reported as 52% (active) and the inhibition [3] is reported as 0% (inactive). For the same compound, the growth inhibition [4] was 95% (active), the outcome [5] was “inactive” and the outcome [6] was “inactive”.
With `COc1ccc(Nc2ncc(Cl)c(Nc3cccnc3C(N)=O)n2)cc1N1CCN(C)CC1` the growth inhibition [1] was 97% (active), the inhibition [2] was 77% (active) and the inhibition [3] was 6% (inactive). For the same compound, the growth inhibition [4] was 95% (active), the outcome [6] was “inactive” and the outcome [7] was “inactive”.
For `O=C(Nc1cccc(-c2nn3ccccc3c2-c2ccnc(Nc3ccc(C(=O)N4CCOCC4)cc3)n2)c1)c1c(F)cccc1F`, the growth inhibition [1] was 97% (active), the inhibition [2] was 72% (active) and the inhibition [3] was 4% (inactive). The growth inhibition [4] was 99% (active), the outcome [5] was “inactive” and the outcome [6] was “inactive”.
In the case of `OC1CCC(Nc2ccc3ncc(-c4ccc(Cl)cc4)n3n2)CC1` (centres undefined), the growth inhibition [1] is reported as 98% (active), the inhibition [2] is reported as 57% (active) and the inhibition [3] is reported as 0% (inactive). The growth inhibition [4] was 97% (active), the outcome [5] was “inactive” and the outcome [7] was “inactive”.
In the case of `Cn1c(=O)c(-c2c(Cl)cccc2Cl)cc2cnc(Nc3ccc(N4CCOCC4)cc3)nc21`, the growth inhibition [1] is reported as 97% (active), the inhibition [2] is reported as 64% (active) and the inhibition [3] is reported as 4% (inactive). The growth inhibition [4] was 98% (active), the outcome [6] was “inactive” and the outcome [7] was “inactive”. The fold change [8, 19] was 1.06 (inactive), the fold change [8, 20] was 1.37 and the cell count [8, 21] was 814. The cell count [8, 22] was 768, the outcome [9] was “inactive” and the z-score [10] was -1.38 (inactive).
In the case of `NS(=O)(=O)c1ccc(Nc2nccc(-c3c(-c4cccc(NC(=O)c5c(F)cccc5F)c4)nn4ccccc34)n2)cc1`, the growth inhibition [1] is reported as 89% (active), the inhibition [2] is reported as 83% (active) and the inhibition [3] is reported as -7% (inactive). For the same compound, the growth inhibition [4] was 93% (active), the outcome [6] was “inactive” and the outcome [7] was “inactive”.
In the case of `Cc1cc(Nc2ncc(Cl)c(Nc3ccccc3C(N)=O)n2)n[nH]1`, the growth inhibition [1] is reported as 96% (active), the inhibition [2] is reported as 70% (active) and the inhibition [3] is reported as -1% (inactive). For the same compound, the growth inhibition [4] was 98% (active), the outcome [6] was “inactive” and the outcome [7] was “inactive”.
With `O=C(Nc1cccc(-c2nn3ncccc3c2-c2ccnc(Nc3ccccc3)n2)c1)c1c(F)cccc1F` the growth inhibition [1] was 96% (active), the inhibition [2] was 51% (active) and the inhibition [3] was 0% (inactive). For the same compound, the growth inhibition [4] was 98% (active), the outcome [5] was “inactive” and the outcome [6] was “inactive”.
For `CN(C)Cc1cccc(-c2cc3c(-c4cnn(C)c4)c(Cl)cnc3[nH]2)c1`, the growth inhibition [1] was 21% (inactive), the inhibition [2] was 75% (active) and the inhibition [3] was -5% (inactive). For the same compound, the growth inhibition [4] was 96% (active), the outcome [6] was “inactive” and the outcome [7] was “inactive”.
In the case of `CCn1c(-c2nonc2N)nc2c(-c3cccc(Cl)c3)ncc(OCCCNCCc3cnc[nH]3)c21`, the growth inhibition [1] is reported as 98% (active), the inhibition [2] is reported as 16% (inactive) and the inhibition [3] is reported as -3% (inactive). The growth inhibition [4] was 101% (active), the outcome [5] was “inactive” and the outcome [6] was “inactive”.
In the case of `CCN(CC)CCOc1ccc(Nc2ncc3cc(-c4c(Cl)cccc4Cl)c(=O)n(C)c3n2)cc1`, the growth inhibition [1] is reported as 91% (active), the inhibition [2] is reported as 72% (active) and the inhibition [3] is reported as 1% (inactive). For the same compound, the growth inhibition [4] was 90% (active), the outcome [6] was “inactive” and the outcome [7] was “inactive”. The AC50 [11] was 0.417 µM (active), the AC50 [12] was 2.96 µM (active) and the AC50 [13] was 4.18 µM (active). For the same compound, the AC50 [14] was 1.86 µM (active), the AC50 [15] was 20.9 µM (active) and the AC50 [16] was 4.68 µM (active). The IC50 [17] was 2.95 µM (active), the fold change [8, 19] was 1.1 (inactive) and the fold change [8, 20] was 0.543. The cell count [8, 21] was 761, the cell count [8, 22] was 694 and the SSMD [18] was -11.2. The cell count [18] was 5360, the plate-normalised HSF1 focus index [18] was 0.335 (inactive) and the outcome [9] was “inactive”. The z-score [10] was -1.38 (inactive).
With `CCn1c(-c2nonc2N)nc2c(-c3cccc(NC(=O)Nc4ccc(C#N)cc4)c3)ncc(OCCCN)c21` the growth inhibition [1] was 80% (active), the inhibition [2] was 1% (inactive) and the inhibition [3] was 0% (inactive). For the same compound, the growth inhibition [4] was 85% (active), the outcome [5] was “inactive” and the outcome [6] was “inactive”.
With `Cn1cc(-c2ccnc3[nH]c(-c4cccc(CNC5CCC(O)CC5)c4)cc23)cn1` (centres undefined) the growth inhibition [1] was 82% (active), the inhibition [2] was 48% (inactive) and the inhibition [3] was 2% (inactive). The growth inhibition [4] was 95% (active), the outcome [6] was “inactive” and the outcome [7] was “inactive”.
